Here are results for 13 compounds from PubChem BioAssay (Tox21).

Structures are written as SMILES. Where “and” joins values, the source holds several entries; their conditions need not be identical. Identical values can stand only once. Results filed as inconclusive are left out. Where a structure was tested more than once in an assay, its records may differ in their call. Calls of active or inactive are those of the source. The call rests on the fitted dose curve; in most records, active means well fitted curve in the direction sought with a large enough effect in the repeat runs; inconclusive means weak or mixed curves; inactive means no such curve, though single readings can be large; an effect the other way counts as inactive or inconclusive.

Assay [1] in a line: qHTS RealTime-Glo MT Cell Viability Assay in HepG2 cells - 8 hour (AID 1224873). Further: nearly all actives have a fitted effect of over 55% in size. Further: potency means the concentration at half of the fitted maximal effect. The method, boiled down: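 HepG2 cells (600/well) mixed with RealTime-Glo MT reagent, settled 5 h at 37 C/5% CO2 before compound addition. Nonlytic NanoLuc luminescence from viable-cell prosubstrate reduction read repeatedly during 40 h treatment at 37 C.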
Background: qHTS replaces the single test concentration by a dilution series.

Assay [2] can be described thus: qHTS RealTime-Glo MT Cell Viability Assay in HEK293 cells - 40 hour (AID 1224874). Further: nearly all actives have a fitted effect of over 50% in size. Further: potency means the concentration at half of the fitted maximal effect. The note with it: RealTime-Glo luminescence; max response: stronger effect = lower value. The method, boiled down:
(§1)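 Cells were seeded together with NanoLuc luciferase and a prosubstrate that viable cells reduce to a luciferase substrate. After a 5 h incubation at 37 C/5% CO2, compounds were added and luminescence was measured repeatedly during 40 h of treatment.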

Assay [3] can be described thus: A CellTox Green Cytotoxicity Assay to monitor cytotoxicity in HEK293 cells - 24 hour (AID 1224875). Further: nearly all actives have a fitted effect of over 45% in size. Further: potency means the concentration at half of the fitted maximal effect. On activity change: series mostly up to about 77 µM. The procedure, abridged:
(§2)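 Nonlytic real-time cytotoxicity: HEK293 + CellTox Green reagent plated, 5 h preincubation, pintool compound addition (23 nL in DMSO), 37 C for 40 h, fluorescence measured at successive time points.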

Assay [4] can be described thus: A CellTox Green Cytotoxicity Assay to monitor cytotoxicity in HepG2 cells - 16 hour (AID 1224876). Further: nearly all actives have a fitted effect of over 45% in size. Further: potency means the concentration at half of the fitted maximal effect. The procedure, abridged:
(§3)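 Read-out is fluorescence of a cyanine dye excluded from live cells that stains DNA of dead HepG2 cells, with signal proportional to cytotoxicity. Plates were read at 0, 8, 16, 24, 32 and 40 h after compound addition.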

The nature of assay [5]: qHTS RealTime-Glo MT Cell Viability Assay in HepG2 cells - 32 hour (AID 1224877). Further: nearly all actives have a fitted effect of over 55% in size. Further: potency means the concentration at half of the fitted maximal effect. The procedure, abridged: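 Luminescence read-out: viable HepG2 cells reduce a prosubstrate to a NanoLuc substrate, giving a signal proportional to live cell number. Reads taken at 0, 8, 16, 24, 32 and 40 h of compound exposure at 37 C.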
The nature of assay [6]: A CellTox Green Cytotoxicity Assay to monitor cytotoxicity in HepG2 cells - 24 hour (AID 1224878). Further: nearly all actives have a fitted effect of over 45% in size. Further: potency means the concentration at half of the fitted maximal effect. The method, boiled down:
as §3

Assay [7] in a line: A CellTox Green Cytotoxicity Assay to monitor cytotoxicity in HepG2 cells - 40 hour (AID 1224879). Further: nearly all actives have a fitted effect of over 40% in size. Further: potency means the concentration at half of the fitted maximal effect. The procedure, abridged:
as §3

The nature of assay [8]: qHTS RealTime-Glo MT Cell Viability Assay in HEK293 cells - 0 hour (AID 1224880). Further: top concentration of the series differs between compounds; nearly all actives have a fitted effect of over 45% in size. The method, boiled down:
as §1

The nature of assay [9]: A CellTox Green Cytotoxicity Assay to monitor cytotoxicity in HEK293 cells - 32 hour (AID 1224881). Further: nearly all actives have a fitted effect of over 40% in size. Further: potency means the concentration at half of the fitted maximal effect. The method, boiled down:
as §2
On the % scale 0 is the no-effect control and ±100 the full control effect.

As for `C[N+]1([O-])CCOCC1`, the Potency result in [1], in [3], in [4], in [5], in assay [6] and in assay [7] was “inactive” throughout. In addition, the Potency entry in assay [8] and in [9] was “inactive” each time. In addition, the max response in assay [2] is 0.178% (inactive).

Take `CCCCCC(=O)O[C@]1(C(C)=O)CC[C@H]2[C@@H]3CCC4=CC(=O)CC[C@]4(C)[C@H]3CC[C@@]21C`: in assay [2], the Potency is 24.4 µM (active). Besides, the Potency entry in assay [3], in assay [4], in [5], in [6], in assay [7] and in [8] was “inactive” each time. In addition, the Potency result in assay [9] is “inactive”.

As for `CC(C(O)c1ccc(O)cc1)N1CCC(Cc2ccccc2)CC1` (stereo unspecified), the Potency result in assay [1], in assay [3], in assay [4], in [5], in assay [6] and in assay [7] was “inactive” in each case. The Potency entry in assay [8] and in [9] was “inactive” each time. For the same compound, the max response in assay [2] is -13.3% (inactive).

Take `Cc1cc(OCCOCC[N+](C)(C)Cc2ccccc2)ccc1C(C)(C)CC(C)(C)C`: the Potency is 21.7 µM (active) and 23.9 µM (active) in assay [1]; 9.71 µM (active) and 6.01 µM (active) in assay [2]; 21.7 µM (active) and 23.9 µM (active) in [3]; 19.4 µM (active) and 15.1 µM (active) in assay [4]; 13.7 µM (active) and 9.52 µM (active) in [5]; 17.3 µM (active) and 10.7 µM (active) in assay [6]. For the same compound, the Potency in assay [7] was 13.7 µM (active) and 8.49 µM (active); in assay [9], 21.7 µM (active) and 23.9 µM (active).

Turning to `C=CC(=O)OCCCCCCOC(=O)C=C`, the Potency in [2] is 49.6 µM (active) and 43.6 µM (active); in assay [5], “inactive and 49 µM (active)”; in [7], “inactive and 54.9 µM (active)”. Besides, the Potency result in assay [4], in [6] and in assay [8] was “inactive” in each case.

Consider `CCCCC(CC)COC(=O)CC(C(=O)OCC(CC)CCCC)S(=O)(=O)O` (stereo unspecified), for which the Potency result in assay [1], in assay [5] and in [8] was “inactive” throughout. Moreover, the Potency in assay [3] was 21.9 µM (active); in assay [4], 33.4 µM (active) and 38.9 µM (active); in assay [6] it was 42 µM (active) and 38.9 µM (active); in [7] it was 42 µM (active) and 43.6 µM (active); in assay [9], 21.9 µM (active).

For `NC(Cc1ccc(Cl)cc1)C(=O)O` (stereo unspecified), the viability change, negative = cytotoxic in [1] is -7.98% [at 0.29 µM] (inactive). The max response in [2] is 10.5% (inactive). Also, the activity change in assay [3] was -5.17% [at 0.29 µM, stronger effect = higher value] (inactive). Also, the results for the cytotoxicity increase in [4], in assay [7] and in assay [9] were -4.84% [at 0.29 µM] (inactive), -9.84% [at 0.29 µM] (inactive) and -6.93% [at 0.29 µM] (inactive), respectively. Further, the activity change, negative = cytotoxic in assay [5] was 0.542% [at 0.29 µM] (inactive). In addition, the cytotoxicity in [6] is -5.86% [at 0.29 µM] (inactive). The activity change, negative = cytotoxicity in assay [8] is 12.3% [at 0.29 µM] (inactive).

Regarding `CN(C)c1ccc(C(=C2C=CC(=[N+](C)C)C=C2)c2ccccc2)cc1`, the Potency in [1] is 17.4 µM (active) and 21.3 µM (active) and 19 µM (active); in assay [2], 1.34 µM (active) [middle of 4 runs]; in assay [3], 19.5 µM (active) [middle of 4 runs]; in assay [4], 9.77 µM (active) and 9.52 µM (active) and 7.56 µM (active); in assay [5], 7.56 µM (active) [middle of 4 runs]; in assay [6] it was 6.74 µM (active) [middle of 4 runs]. Also, the Potency in assay [9] is 15.1 µM (active) [middle of 4 runs]. For the same compound, the Potency entry in assay [8] was “inactive”.

Consider `CC1COc2c(N3CCN(C)CC3)c(F)cc3c(=O)c(C(=O)O)cn1c23` (stereo unspecified), for which the Potency entry in assay [3], in assay [4], in assay [6], in [7] and in assay [9] was “inactive” in each case.

In the case of `Nc1nc2ccccc2[nH]1`, the Potency entry in assay [1], in assay [3], in assay [4], in assay [5], in [6] and in assay [8] was “inactive” each time. The Potency entry in assay [9] is “inactive”. For the same compound, in assay [2], the max response is 0.0562% (inactive) and 7.05% (inactive). Moreover, the Potency entry in [7] is “inactive and 216 nM (active)”.

For `O=C(Oc1ccccc1)c1ccccc1O`, the Potency result in assay [1], in assay [3], in [4], in [5], in assay [6] and in assay [7] was “inactive” throughout. Also, the Potency result in assay [8] and in [9] was “inactive” each time. For the same compound, the max response in assay [2] is -18.8% (inactive) and -3% (inactive) and 3.05% (inactive).

In the case of `CC(=O)N[C@@H](CS)C(=O)O`, the Potency result in assay [1], in [3], in assay [4], in assay [5], in [6] and in [7] was “inactive” in each case. In addition, the Potency entry in assay [8] and in [9] was “inactive” throughout. In assay [2], the max response is 3.06% (inactive) and 6.4% (inactive).

Regarding `COc1ccc(CCN2CCC(Nc3nc4ccccc4n3Cc3ccc(F)cc3)CC2)cc1`, the Potency in assay [1] is 35.4 µM (active) and 23.9 µM (active); in [2], 5.62 µM (active) and 10.7 µM (active); in assay [3], 17.8 µM (active) and 23.9 µM (active); in [4] it was 31.6 µM (active) and 21.3 µM (active); in [5], 15.8 µM (active) and 10.7 µM (active); in [6] it was 19.9 µM (active) and 9.52 µM (active). The Potency in assay [7] is 15.8 µM (active) and 8.49 µM (active); in assay [9] it was 14.1 µM (active) and 23.9 µM (active). Also, in assay [8], the Potency entry was “inactive”.
